# Results from the supplement of paper PMC12067926.
# System: Carnobacterium 1 (Carnobacterium gallinarum)
# Assay: relative growth (AUC of 72 h growth curve relative to DMSO control, dAUC) (ratio); higher = more growth (less inhibition), active = hit call of the paper
# Details: 20 µM;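 active = growth AUC significantly below the DMSO wells by Dunnett test; inactive = the rest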
# Method: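 Environmental bacterial isolates (Iceland stream sediment and Silwood Park soil) and whole stream-sediment communities were grown in LB from a 1:100 dilution with each pesticide at 20 µM (1% DMSO). A600 was read hourly for 72 h and the area under a spline-fitted growth curve (AUC) was computed. dAUC is the mean AUC of 3 biological replicates divided by the mean AUC of the DMSO controls. Significance was tested by Dunnett's test against the DMSO control.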
row,SMILES,relative growth
1,CC(C1CC1)C(O)(Cn1cncn1)c1ccc(Cl)cc1 (stereo not given),1.34 (inactive)
2,C[C@@H]1[C@@H](c2ccc(Cl)cc2)SC(=O)N1C(=O)NC1CCCCC1,0.881 (inactive)
3,CNC(=O)Oc1cccc(/N=C/N(C)C)c1,0.892 (inactive)
4,CCOP(=S)(OCC)Oc1cc(C)nc(C(C)C)n1,0.908 (inactive)
5,C[N+](C)(C)CCCl,1.05 (inactive)
6,CO/C=C(/C(=O)OC)c1ccccc1COc1cccc(C(F)(F)F)n1,0.98 (inactive)
7,CC[C@H]1CCC[C@H](O[C@H]2CC[C@H](N(C)C)[C@@H](C)O2)[C@@H](C)C(=O)C2=C[C@@H]3[C@@H](C=C(C)[C@@H]4C[C@@H](O[C@@H]5O[C@@H](C)[C@H](OC)[C@@H](OC)[C@H]5OC)C[C@@H]34)[C@@H]2CC(=O)O1.CC[C@H]1CCC[C@H](O[C@H]2CC[C@H](N(C)C)[C@@H](C)O2)[C@@H](C)C(=O)C2=C[C@H]3[C@@H]4C[C@H](O[C@@H]5O[C@@H](C)[C@H](OC)[C@@H](OC)[C@H]5OC)C[C@H]4C=C[C@H]3C2CC(=O)O1,0.952 (inactive)
8,COc1ccc(C(=CC(=O)N2CCOCC2)c2ccc(Cl)cc2)cc1OC (mixture of isomers),1.56 (inactive)
9,ClC1C(Cl)C(Cl)C(Cl)C(Cl)C1Cl (stereo not given),0.955 (inactive)
10,CC(C)N(C)S(=O)(=O)NC(=O)c1cc(-n2c(=O)cc(C(F)(F)F)n(C)c2=O)c(F)cc1Cl,1.22 (inactive)
11,CCNc1nc(Cl)nc(NC(C)C)n1,1.18 (inactive)
12,COc1cc(C)c(C(=O)c2c(OC)ccc(Br)c2C)c(OC)c1OC,1.4 (inactive)
13,CC1(C)C(C=C(Cl)Cl)C1C(=O)OC(C#N)c1cccc(Oc2ccccc2)c1 (stereo not given),1.32 (inactive)
14,N#Cc1nn(-c2c(Cl)cc(C(F)(F)F)cc2Cl)c(N)c1[S+]([O-])C(F)(F)F (stereo not given),0.821 (inactive)
15,CC(C)(C)c1ccc(CSc2cnn(C(C)(C)C)c(=O)c2Cl)cc1,1.3 (inactive)
16,CCc1cc(C)cc(CC)c1-c1c(OC(=O)C(C)(C)C)n2n(c1=O)CCOCC2,1.01 (inactive)
17,N#CCNC(=O)c1cnccc1C(F)(F)F,1.06 (inactive)
18,COP(N)(=O)SC (stereo not given),0.69 (inactive)
19,COP(=S)(OC)SCN1C(=O)c2ccccc2C1=O,1.04 (inactive)
20,CON(C)C(=O)Nc1ccc(Cl)c(Cl)c1,1.02 (inactive)

row,SMILES,relative growth
1,CCCCOC(=O)[C@H](C)Oc1ccc(Oc2ccc(C#N)cc2F)cc1,0.961 (inactive)
2,CC1(C)[C@H](/C=C(\Cl)C(F)(F)F)[C@@H]1C(=O)OC(C#N)c1cccc(Oc2ccccc2)c1 (stereo not given in full),1.38 (inactive)
3,CCOCN(C(=O)CCl)c1c(C)cccc1CC,1 (inactive)
4,O=C(NC(=O)c1c(F)cccc1F)Nc1ccc(Cl)cc1,0.911 (inactive)
5,CCOC(=O)OC1=C(c2cc(C)ccc2C)C(=O)N[C@]12CC[C@@H](OC)CC2,1.17 (inactive)
6,COCC(=O)N(c1c(C)cccc1C)C(C)C(=O)OC (stereo not given),1.13 (inactive)
7,CNC(=O)/C=C(\C)OP(=O)(OC)OC,0.926 (inactive)
8,Clc1ccc(C(c2ccc(Cl)cc2)C(Cl)(Cl)Cl)cc1,1.1 (inactive)
9,COC(=O)N(OC)c1ccccc1COc1ccn(-c2ccc(Cl)cc2)n1,1.36 (inactive)
10,CS(=O)(=O)c1cc(C(F)(F)F)ccc1C(=O)c1cnoc1C1CC1,1.43 (inactive)
11,CCCN(CCC)C(=O)SCc1ccccc1,1.04 (inactive)
12,Cc1cc(C(C#N)c2ccc(Cl)cc2)c(Cl)cc1NC(=O)c1cc(I)cc(I)c1O (stereo not given),0.0215 (active)
13,COP(=O)(NC(C)=O)SC (stereo not given),1.08 (inactive)
14,N#Cc1sc2c(=O)c3ccccc3c(=O)c=2sc1C#N,0.62 (inactive)
15,CCCC1COC(Cn2cncn2)(c2ccc(Cl)cc2Cl)O1 (stereo not given),0.835 (inactive)
16,O=C(O)CNCP(=O)(O)O,1.13 (inactive)
17,COCC(=O)N(c1c(C)cccc1C)[C@H](C)C(=O)OC,1.12 (inactive)
18,O=[N+]([O-])c1cc(C(F)(F)F)c(Cl)c([N+](=O)[O-])c1Nc1ncc(C(F)(F)F)cc1Cl,0.00939 (active)
19,CC1(C)C(C=C(Cl)Cl)C1C(=O)OC(C#N)c1ccc(F)c(Oc2ccccc2)c1 (stereo not given),0.865 (inactive)
20,CCC(CC)Nc1c([N+](=O)[O-])cc(C)c(C)c1[N+](=O)[O-],0.819 (inactive)
